According to PubChem BioAssay (Tox21):
A number with no mark means an inactive call. Results filed as inconclusive are left out. A call without a number means that no potency is given here. Activity calls are given as the source filed them. Unless noted, the call rests on the fitted dose curve; in most records, active means well fitted curve in the direction sought with a large enough effect in the repeat runs; inconclusive means weak or mixed curves; inactive means no such curve, though single readings can be large; an effect the other way counts as inactive or inconclusive.

Experiments:
[1] = qHTS assay to identify small molecule antagonists of the glucocorticoid receptor (GR) signaling pathway - cell viability counter screen (AID 720693); further: nearly all actives have a fitted effect of over 55% in size
[2] = qHTS assay for identifying genotoxic compounds that show differential cytotoxicity against isogenic chicken DT40 cell lines with known DNA damage response pathways - wild type cell line (AID 743012); further: nearly all actives have a fitted effect of over 60% in size; further: potency means the concentration at half of the fitted maximal effect
Procedure, shortened: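 First, wild type DT40 cells were plated at 300 per well and equilibrated about 0.5 h at 37 C/5% CO2. Next, compounds in DMSO were added and exposure lasted 40 h. Finally, CellTiter-Glo was added for 30 min at room temperature and luminescence recorded.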

[3] = qHTS assay for identifying genotoxic compounds that show differential cytotoxicity against isogenic chicken DT40 cell lines with known DNA damage response pathways - Rad54/Ku70 mutant cell line (AID 743015); further: nearly all actives have a fitted effect of over 60% in size; further: potency means the concentration at half of the fitted maximal effect
[4] = qHTS assay to identify small molecule antagonists of the androgen receptor (AR) signaling pathway using the MDA cell line - cell viability counter screen (AID 743041; further: nearly all actives have a fitted effect of over 45% in size)
Procedure, shortened: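 Viability counter screen run alongside the AR antagonist reporter: cells seeded 5 h before compound, R1881 added, 16 h incubation at 37C without CO2, fluorescent CellTiter-Fluor signal quantified.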

[5] = qHTS assay to identify small molecule antagonists of the thyroid receptor (TR) signaling pathway (AID 743065); further: series mostly up to about 70 µM; nearly all actives have a fitted effect of over 55% in size
Procedure, shortened: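 GH3.TRE-Luc rat pituitary cells carrying two TR response elements driving luciferase were plated for 4 h, given compound plus 1 nM T3 (final), and incubated 23.5 h at 37 C. ONE-Glo luminescence measured reporter inhibition; CellTiter-Fluor fluorescence tracked cytotoxicity.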

[6] = system: thyroid hormone receptor (rat, GH3 cells); experiment: qHTS assay to identify small molecule agonists of the thyroid receptor (TR) signaling pathway (AID 743066; calls by dose curve)
[7] = qHTS assay to identify small molecule antagonists of the estrogen receptor alpha (ER-alpha) signaling pathway - cell viability counter screen (AID 743074; calls by dose curve;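 further: HEK293 cells carrying ER-alpha-UAS-bla reporter stimulated with 17beta-estradiol; nearly all actives have a fitted effect of over 45% in size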)
[8] = qHTS assay to identify small molecule antagonists of the estrogen receptor alpha (ER-alpha) signaling pathway using the BG1 cell line - cell viability counter screen (AID 743081);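 further: compound given together with 17beta-estradiol as the ER stimulus; series mostly up to about 70 µM; nearly all actives have a fitted effect of over 45% in size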
Aromatase (Homo sapiens) = Aromatase (Homo sapiens) (UniProt P11511); experiment: qHTS assay to identify aromatase inhibitors (AID 743083); further: series mostly up to about 70 µM; nearly all actives have a fitted effect of over 55% in size
[9] = qHTS assay to identify small molecule antagonists of the androgen receptor (AR) signaling pathway - cell viability counter screen (AID 743033; further: nearly all actives have a fitted effect of over 45% in size)
[10] = qHTS assay to identify small molecule antagonists of the thyroid receptor (TR) signaling pathway - cell viability counter screen (AID 743064); further: nearly all actives have a fitted effect of over 50% in size
Procedure, shortened: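 GH3.TRE-Luc cells, 4 h pre-plating; cpd + T3 1 nM final; 37 °C 23.5 h; CellTiter-Fluor 30 min; fluorescence read.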

[11] = biological target: Estrogen receptor (Homo sapiens) (UniProt P03372); experiment: qHTS assay to identify small molecule agonists of the estrogen receptor alpha (ER-alpha) signaling pathway (AID 743075; calls by dose curve;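 further: HEK293 GripTite cells with ER-alpha and UAS-driven beta-lactamase reporter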)
[12] = biological target: Estrogen receptor (Homo sapiens) (UniProt P03372); experiment: qHTS assay to identify small molecule agonists of the estrogen receptor alpha (ER-alpha) signaling pathway using the BG1 cell line (AID 743079); further: nearly all actives have a fitted effect of over 20% in size
[13] = qHTS assay to identify small molecule antagonists of the estrogen receptor alpha (ER-alpha) signaling pathway using the BG1 cell line (AID 743080; calls by dose curve;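 further: BG1 cells stimulated with 17beta-estradiol alongside compound; series mostly up to about 70 µM; nearly all actives have a fitted effect of over 25% in size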)
Procedure, shortened: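 After 5 days in phenol-red-free 10% charcoal-stripped FBS medium, BG1-Luc-4E2 cells were seeded, left 24 h at 37 C, co-treated with compounds and 17beta-estradiol for 21.5 h, then assayed for viability and luciferase.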

[14] = biological target: Androgen receptor (Homo sapiens) (UniProt P10275); experiment: qHTS assay to identify small molecule antagonists of the androgen receptor (AR) signaling pathway (AID 743035; active means well fitted inhibition curve with a large enough effect in the signal ratio in the repeat runs, not every such curve was filed as active; the % refers to the signal ratio)
Procedure, shortened: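 Beta-lactamase FRET read (2 h RT incubation with LiveBLAzer B/G) following 16 h of compound plus R1881 treatment of AR-UAS-bla HEK293 cells, which had been pre-incubated 4 h at 37C.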

[15] = biological target: Androgen receptor (Homo sapiens) (UniProt P10275); experiment: qHTS assay to identify small molecule agonists of the androgen receptor (AR) signaling pathway (AID 743036; active means well fitted activation curve with a large enough effect in the signal ratio in the repeat runs, with a control signal flat, not every such curve was filed as active; the % refers to the signal ratio)
Procedure, shortened: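 AR-bla HEK293 cells, 2,000/well; 4 h preincubation 37C/5% CO2; compound (DMSO) 16 h at 37C; LiveBLAzer B/G FRET substrate 2 h RT; fluorescence intensity read-out.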

[16] = biological target: Androgen receptor (Homo sapiens) (UniProt P10275); experiment: qHTS assay to identify small molecule agonists of the androgen receptor (AR) signaling pathway using the MDA cell line (AID 743040; further: nearly all actives have a fitted effect of over 20% in size)
Procedure, shortened: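 Luminescence from ONE-Glo, read after 30 min at room temperature, reflects MMTV-driven luciferase in MDA-kb2 cells (AR- and GR-responsive). Treatment lasted 16 h at 37C, 0% CO2.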

[17] = biological target: Androgen receptor (Homo sapiens) (UniProt P10275); experiment: qHTS assay to identify small molecule antagonists of the androgen receptor (AR) signaling pathway using the MDA cell line (AID 743042; further: nearly all actives have a fitted effect of over 55% in size)
Procedure, shortened: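 MDA-kb2 cells (human breast carcinoma, stably carrying an MMTV-luciferase reporter responsive to AR and GR) were plated at 3,000 cells/well and preincubated 5 hr at 37C, then given compound plus R1881 agonist for 16 h. ONE-Glo luminescence was read.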

[18] = qHTS assay for identifying genotoxic compounds that show differential cytotoxicity against isogenic chicken DT40 cell lines with known DNA damage response pathways - Rev3 mutant cell line (AID 743014); further: nearly all actives have a fitted effect of over 55% in size
[19] = biological target: Estrogen receptor (Homo sapiens) (UniProt P03372); experiment: qHTS assay to identify small molecule antagonists of the estrogen receptor alpha (ER-alpha) signaling pathway (AID 743069; active means well fitted curve in the direction sought with a large enough effect in the signal ratio in the repeat runs, not every such curve was filed as active; the % refers to the signal ratio)
Procedure, shortened: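 Estradiol-stimulated ER-alpha-UAS-bla HEK293 cells, 18 hr compound exposure at 37C. LiveBLAzer B/G substrate, 2 hr RT, fluorescence read.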

Sequence of Aromatase (Homo sapiens) (P11511 whole entry, looked up): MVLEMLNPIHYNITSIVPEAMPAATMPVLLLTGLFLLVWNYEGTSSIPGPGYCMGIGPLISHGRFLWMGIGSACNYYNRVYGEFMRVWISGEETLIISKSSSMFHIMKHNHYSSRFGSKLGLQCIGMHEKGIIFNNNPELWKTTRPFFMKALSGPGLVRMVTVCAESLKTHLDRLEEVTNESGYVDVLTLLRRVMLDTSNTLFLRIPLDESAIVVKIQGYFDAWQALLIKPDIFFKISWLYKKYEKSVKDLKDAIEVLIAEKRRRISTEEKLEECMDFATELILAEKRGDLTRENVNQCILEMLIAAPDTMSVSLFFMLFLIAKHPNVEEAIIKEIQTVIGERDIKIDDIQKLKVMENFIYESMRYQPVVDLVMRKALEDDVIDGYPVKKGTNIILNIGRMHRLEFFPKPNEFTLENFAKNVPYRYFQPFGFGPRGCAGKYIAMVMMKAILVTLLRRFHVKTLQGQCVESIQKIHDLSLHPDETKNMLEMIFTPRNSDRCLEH
Sequence of Androgen receptor (Homo sapiens) (P10275 whole entry, looked up): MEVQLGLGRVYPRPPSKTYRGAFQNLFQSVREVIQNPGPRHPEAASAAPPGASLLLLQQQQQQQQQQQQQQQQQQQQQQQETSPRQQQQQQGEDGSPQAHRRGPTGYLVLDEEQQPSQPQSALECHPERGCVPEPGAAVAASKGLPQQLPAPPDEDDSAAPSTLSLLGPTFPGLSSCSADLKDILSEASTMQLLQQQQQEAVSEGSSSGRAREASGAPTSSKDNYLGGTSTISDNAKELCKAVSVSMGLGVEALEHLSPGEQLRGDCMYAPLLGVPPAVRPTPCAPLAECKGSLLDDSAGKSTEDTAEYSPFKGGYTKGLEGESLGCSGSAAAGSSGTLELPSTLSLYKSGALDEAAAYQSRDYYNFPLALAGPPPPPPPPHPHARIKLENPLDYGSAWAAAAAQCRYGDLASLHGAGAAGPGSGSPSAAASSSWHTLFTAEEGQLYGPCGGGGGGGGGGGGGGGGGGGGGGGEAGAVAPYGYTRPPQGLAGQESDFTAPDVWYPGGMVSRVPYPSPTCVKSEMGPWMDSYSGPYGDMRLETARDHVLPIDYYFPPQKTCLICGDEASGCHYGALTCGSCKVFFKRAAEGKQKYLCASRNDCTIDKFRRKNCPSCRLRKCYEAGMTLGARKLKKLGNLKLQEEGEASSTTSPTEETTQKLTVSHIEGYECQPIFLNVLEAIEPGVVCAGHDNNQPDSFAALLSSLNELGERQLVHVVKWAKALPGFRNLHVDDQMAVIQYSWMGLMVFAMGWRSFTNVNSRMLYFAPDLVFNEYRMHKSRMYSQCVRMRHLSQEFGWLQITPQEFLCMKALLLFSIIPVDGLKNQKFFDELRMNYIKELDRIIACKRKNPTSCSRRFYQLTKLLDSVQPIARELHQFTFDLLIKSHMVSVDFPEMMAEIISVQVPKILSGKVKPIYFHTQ
Sequence of Estrogen receptor (Homo sapiens) (P03372 whole entry, looked up): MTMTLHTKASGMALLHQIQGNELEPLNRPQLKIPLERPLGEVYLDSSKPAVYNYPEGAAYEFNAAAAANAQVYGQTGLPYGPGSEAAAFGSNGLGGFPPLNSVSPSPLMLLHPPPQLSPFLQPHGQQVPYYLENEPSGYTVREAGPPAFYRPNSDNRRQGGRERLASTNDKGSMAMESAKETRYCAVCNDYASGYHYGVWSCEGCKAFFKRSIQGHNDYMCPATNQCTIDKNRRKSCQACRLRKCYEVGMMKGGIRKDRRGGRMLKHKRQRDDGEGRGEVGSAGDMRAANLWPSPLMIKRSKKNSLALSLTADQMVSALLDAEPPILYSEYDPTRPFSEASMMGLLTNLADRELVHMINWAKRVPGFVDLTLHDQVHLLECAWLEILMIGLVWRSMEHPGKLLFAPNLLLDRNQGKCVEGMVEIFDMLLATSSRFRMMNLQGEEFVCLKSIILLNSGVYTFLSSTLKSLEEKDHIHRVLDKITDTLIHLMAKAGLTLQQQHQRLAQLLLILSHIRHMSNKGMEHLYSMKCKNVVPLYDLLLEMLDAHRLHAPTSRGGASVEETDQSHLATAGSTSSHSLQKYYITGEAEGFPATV

| Structure (SMILES) | Potency [1] | Potency [2] | Potency [3] | outcome [4] | Potency [5] | Potency [6] | Potency [7] | outcome [8] | outcome (Aromatase (Homo sapiens)) | outcome [9] | Potency [10] | Potency [11] | Potency [12] | outcome [13] | Potency [14] | outcome [15] | outcome [16] | outcome [17] | Potency [18] | Potency [19] |
| --- | --- | --- | --- | --- | --- | --- | --- | --- | --- | --- | --- | --- | --- | --- | --- | --- | --- | --- | --- | --- |
| CN(C1CCCCC1)S(=O)(=O)c1ccccc1N | inactive | 30.6 µM (active) | 54.5 µM (active) | inactive | inactive | inactive | inactive | inactive | inactive | – | – | – | – | – | – | – | – | – | – | – |
| CC(C)CCCCCCOC(=O)C1CCCCC1C(=O)OCCCCCCC(C)C (configuration not stated) | inactive | inactive | inactive | inactive | inactive | inactive | inactive | inactive | inactive | inactive | inactive | inactive | inactive | inactive | – | – | – | – | – | – |
| CCCCCCCCCCCCCC(=O)OC | inactive | inactive | – | inactive | inactive | inactive | inactive | inactive | inactive | inactive | – | inactive | inactive | – | inactive | inactive | inactive | inactive | – | – |
| CCCCCCCCOC(C)=O | inactive | inactive | inactive | inactive | inactive | inactive | inactive | inactive | inactive | inactive | inactive | inactive | inactive | inactive | – | – | – | – | – | – |
| CC(=O)OC(C)(C)Cc1ccccc1 | inactive | inactive | – | inactive | inactive | inactive | inactive | inactive | – | inactive | inactive | – | – | – | – | – | – | – | inactive | – |
| O=C(Nc1cccc(C2=NCCN2)c1)Nc1cccc(C2=NCCN2)c1 | inactive | 11.9 µM (active) | 18.8 µM (active) | inactive | – | – | inactive | inactive | inactive | inactive | inactive | inactive | – | inactive | – | – | – | – | – | – |
| O=C1c2ccccc2-c2ccccc21 | inactive | – | inactive | inactive | inactive | inactive | inactive | inactive | inactive | inactive | inactive | – | – | – | inactive | inactive | inactive | inactive | inactive | – |
| O=c1cc(O)c(Cl)c[nH]1 | inactive | inactive | inactive | inactive | – | – | inactive | inactive | inactive | inactive | inactive | – | – | – | – | – | – | – | – | – |
| CNC(=O)C(c1ccccc1)c1ccccc1 | inactive | 61.1 µM (active) | – | inactive | inactive | inactive | inactive | inactive | inactive | inactive | inactive | inactive | inactive | – | – | – | – | – | – | – |
| CCC(C)(C)C1CCC(=O)CC1 | inactive | inactive | inactive | inactive | inactive | inactive | inactive | inactive | inactive | inactive | inactive | inactive | – | inactive | inactive | inactive | inactive | inactive | – | inactive |
